From the supplement of paper PMC8047044

What follows are compounds tested on Neuro-2a (assay: neurite formation score, plate-normalized to DMSO control mean 5.04 (score (0-8 scale)); higher = more or longer neurites). Settings: 1 µM.
Procedure: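 Neuro-2a mouse neuroblastoma cells in PLL-coated 96-well plates were pre-treated for 1 h in DMEM(+) with each kinase inhibitor at 1 µM, then switched to serum-free DMEM(-) with inhibitor to induce neurite outgrowth and fixed about 2-3 h later. Three blinded observers scored neurite formation from 0 (no neurites) to 8 (long neurites on almost all cells).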

| Structure (SMILES) | neurite formation score |
| --- | --- |
| CCN1CCN(C(=O)Cc2ccc(Nc3ncc(F)c(Nc4ccc(C(=O)Nc5ccccc5Cl)cc4)n3)cc2)CC1 [Aurora A Inhibitor I] | 3.69 |
| COC[C@H]1OC(=O)c2coc3c2[C@@]1(C)C1=C(C3=O)[C@@H]2CCC(=O)[C@@]2(C)C[C@H]1OC(C)=O [Wortmannin] | 4.63 |
| N#CC(C#N)=Cc1ccc(O)c(O)c1 | 4.91 |
| CC(C)(C)c1cc(C=C(C#N)C#N)cc(C(C)(C)C)c1O [Tyrphostin 9] | 4.96 |
| COc1ccc(N(C(=O)Oc2c(C)cccc2C)c2ccnc(Nc3ccc(N4CCN(C)CC4)cc3)n2)c(OC)c1 | 3.88 |
| O=c1[nH]c2ccccc2n1C1CCN(Cc2ccc(-c3[nH]c4cc5ncnc5cc4nc3-c3ccccc3)cc2)CC1 [AKT inhibitor VIII] | 4.91 |
| COc1cc([C@@H]2c3cc4c(cc3[C@H](O)[C@H]3COC(=O)[C@@H]23)OCO4)cc(OC)c1OC | 4.24 |
| Cc1ccccc1-n1c(Cn2cnc3c(N)ncnc32)nc2cccc(C)c2c1=O | 5.21 |
| COc1ccc2c(c[n+](C)c3c4cc5c(cc4ccc23)OCO5)c1OC [Chelerythrine Chloride] | 4.57 |
| Cn1cc(C2=C(c3cn(C4CCN(Cc5ccccn5)CC4)c4ccccc34)C(=O)NC2=O)c2ccccc21 | 3.91 |
| O=c1[nH]c2ccc(Cl)cc2c(N[C@@H]2CN3CCC2CC3)c1-c1nc2ccccc2[nH]1 | 5.96 |
| CC(C)(C)c1cc(C=C(C#N)C#N)cc(Br)c1O | 4.24 |
